# According to PubChem BioAssay AID504332 (National Center for Advancing Translational Sciences (NCATS), 2011):
# Among all 350,000 compounds or so, about 31,000 (8.9%) were called active. Another 15% or so got no clear call; they are omitted. The sample holds actives, similar compounds and a random draw of the others, so the mix is not that of the screen. Calls follow the shape of the dose curve; as a rule, active = well fitted inhibition curve with a large enough effect; inconclusive = small, poorly fitted or top-dose-only effect; inactive = no such curve, though single readings can be large or run the other way.
# Target: Histone-lysine N-methyltransferase EHMT2 (Homo sapiens) (UniProt Q96KQ7)
# Test: qHTS Assay for Inhibitors of Histone Lysine Methyltransferase G9a; also: nearly all actives have a fitted effect of over 75% in size
# Conditions: G9a H3K9 monomethylation, AlphaScreen, 2 h; series mostly up to 59 µM; activity, negative = inhibition: at the top concentration
# Description: Methylated lysines, on the N-terminal tails of histone proteins serve as epigenetic markers to recruit factors that can then modify local chromatin structure to lead to functional consequences. G9a and other members of the SUV39 family of the SET domain-containing superfamily of histone lysine methyltransferases (HMT) have been identified to specifically methylate Lys9 of histone H3 (H3K9). G9a catalyzes the mono- and di-methylation of H3K9 in mammalian euchromatic regions, where the resulting H3K9me2 is indicative of transcriptional repression. […] The inhibition of G9a will result in transcriptional activation and work synergistically with DNA methyltransferase and histone deacetylase inhibitors, to kill cancer cells. This qHTS assay for identification of G9a inhibitors is a chemiluminescence based AlphaScreen (PerkinElmer). Methylation of biotinylated-histone peptide is measured through specific antibody-based detection, in conjunction with streptavidin-coated donor and anti-IgG antibody-coated acceptor beads. The method is particularly well suited for detection of inhibitors acting by the desired histone peptide competitive mechanism and is applicable to testing other HMTs. Although AlphaScreen has significant advantages with its utility in a variety of epigenetic target assays, the primary screening data provided in this deposition should be used with caution due to the prevalence of screening artifacts. An AlphaScreen counterscreen is highly recommended to be run against any putative actives to eliminate non specific artifacts. Alternatively, one can use other AlphaScreen assays in PubChem to filter out promiscuous hits. Quinn et al. A chemiluminescence-based method for identification of histone lysine methyltransferase inhibitors. Mol Biosyst 6(5): 782-8. 2010. PMID: 20567762 [2] Baell,Holloway. New substructure filters for removal of pan assay interference compounds (PAINS) from screening libraries and for their exclusion in bioassays. J Med Chem. 53(7):2719-40. 2010. PMID: 20131845 NIH Molecular Libraries Probe Production Network [MLPCN] NIH Chemical Genomics Center [NCGC] Structural Genomics Consortium (SGC) NIH Grant: 5U54 MH084681-02
# To each well of a 1,536w plate, 2ul of HMT enzyme (final 20nM) were added, using a nanoliter dispenser. The G9a- and GLP-inhibitor BIX-01294 (CID: 25150857) are used as an intraplate control, with a 16-point titration in duplicate. A Kalypsys pin-tool transferred 23nl of library compound solution in DMSO to each well. Following a 15 min incubation of enzyme with compounds at room temperature, 1ul mixture of b-H3K9 peptide substrate (final 500nM) and SAM cofactor (final 20uM) were added. Reactions were allowed to proceed at room temperature for 2 hours. Methylated b-H3K9 peptide product was detected with 0.5 ug/mL rabbit polyclonal anti-monomethyl histone H3K9 antibody (Abcam Inc., Cambridge, MA) and 20 ug/mL each streptavidin-coated donor and anti-rabbit IgG acceptor AlphaScreen beads. Antibody and beads were added in a 1ul dispense, for a final volume of 4ul, and plates were incubated, protected from the light, for 10 min at room temperature. Microplates were then read on an EnVision multilabel plate reader using the 1,536 plate HTS AlphaScreen aperture (excitation time 80 ms, measurement time 240 ms).
# % is scaled to controls: 0 for no effect and ±100 for the full control effect; potency is read from the fitted curve at half-maximal effect.
# Histone-lysine N-methyltransferase EHMT2 (Homo sapiens), sequence (Q96KQ7 913-1193 limits assumed): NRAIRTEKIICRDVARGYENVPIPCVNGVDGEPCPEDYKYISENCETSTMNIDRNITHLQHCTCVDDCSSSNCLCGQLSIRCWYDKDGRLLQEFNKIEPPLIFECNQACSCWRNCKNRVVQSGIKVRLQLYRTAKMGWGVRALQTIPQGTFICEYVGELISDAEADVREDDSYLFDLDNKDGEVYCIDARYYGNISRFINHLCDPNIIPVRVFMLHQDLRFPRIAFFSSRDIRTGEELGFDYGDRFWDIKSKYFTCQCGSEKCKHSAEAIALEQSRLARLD
Compound,Potency,"activity, negative = inhibition"
Cc1ccc(Cc2nnc(SCC(=O)Nc3ccc(C)cc3C)[nH]c2=O)cc1,–,-35.1% [at 102 µM] (inactive)
O=C1c2cccc3cccc(c23)N1CN1CCN(c2ccccn2)CC1,–,4.2% (inactive)
Brc1ccc(-c2nnc(-c3ccccc3)o2)o1,–,15% (inactive)
Cc1ccc(S(=O)(=O)N[C@@H](Cc2ccccc2)C(=O)N2CCC(C(=O)N[C@H](C(=O)O)C(C)O)CC2)cc1 (stereo partly specified),–,1.01% [at 102 µM] (inactive)
COC(=O)c1ccc(COC(=O)C2CCN(S(=O)(=O)c3c(Cl)cccc3Cl)CC2)o1,35.5 µM (active),–
COc1cc(OC)c(NC(=O)C2CCCN2C(=O)OCc2ccccc2)cc1Cl (stereo unspecified),–,16.8% [at 102 µM] (inactive)
CCOc1ccc(C(=O)c2cn(Cc3ccc(F)cc3)c3ccc(F)cc3c2=O)cc1,–,-38.3% (inactive)
Cc1ccc(S(=O)(=O)N(C)C)cc1NC(=O)COC(=O)/C=C/c1cccs1,28.2 µM (active),–
COC(=O)CSc1nnc(NC(=O)CCc2ccccc2)s1,–,12.7% (inactive)
COc1ccccc1CNC(=O)CCn1c(=O)c2ccccc2n(CC(=O)Nc2cccc(Cl)c2)c1=O,–,-25% (inactive)
Cc1ccc(Cn2c(=O)n(CCCC(=O)NCc3ccccc3Cl)c(=O)c3ccccc32)cc1,–,35% (inactive)
O=C(CCN1c2ccccc2Sc2ccccc21)Nc1ccccc1,50.1 µM (active),–
COc1ccccc1OCC(=O)Nc1ccccc1C(=O)NC1CC1,–,-4.61% [at 0.501 µM] (inactive)
COc1ccc(C2=NOC(Cn3nc(C(=O)NCc4ccc5c(c4)OCO5)cc3-c3ccccc3)C2)cc1 (stereo unspecified),–,1.74% [at 2.33 µM] (inactive)
Nc1ccn(CC(=O)N2CCN(c3ccccn3)CC2)c(=O)n1,–,-0.804% [at 0.501 µM] (inactive)
CC(C)=C(NC(=O)c1ccco1)C(=O)NCCc1nc2ccccc2[nH]1,–,6.16% [at 2.33 µM] (inactive)
Cc1cc(NC(=O)CSc2nc3cc(Cl)ccc3c(=O)n2Cc2ccco2)no1,–,-23.2% [at 102 µM] (inactive)
CCOc1ccc(CCNC(=O)COC(=O)c2c(OC)cccc2OC)cc1OCC,–,-6.24% [at 2.33 µM] (inactive)
COc1ccc(NC(=O)c2cc(-c3ccc(C)cc3)on2)cc1,–,-5.29% [at 0.501 µM] (inactive)
CCOc1ccc(/C=C(\C#N)c2nc3ccccc3c(=O)[nH]2)cc1OC,–,2.72% (inactive)
C=CCN1C(=O)C(O)(CC(=O)c2ccc(Cl)cc2)c2ccccc21 (stereo unspecified),44.7 µM (active),–

Compound,Potency,"activity, negative = inhibition"
FC(F)(F)c1nc2ccccc2nc1N/N=C/c1ccc(Cl)cc1,–,48.3% (inactive)
CCOc1ccccc1NC(=O)COc1ccc(S(=O)(=O)N2CCCC2)cc1,–,32.9% [at 102 µM] (inactive)
CCc1cc2c(cc3c(=O)n(CC(=O)N4CCN(c5cc(Cl)ccc5C)CC4)ncn32)s1,–,0.716% (inactive)
CC(C)CCN(C(=O)Nc1ccc(Cl)c(Cl)c1)C(C)c1cccs1 (stereo unspecified),–,24.7% (inactive)
Cc1onc(-c2ccccc2Cl)c1C(=O)OCc1nnc(-c2ccccc2)o1,–,28.6% [at 102 µM] (inactive)
CC(NC(=S)NC1CCCCC1)C(c1ccccc1)N1CCOCC1 (stereo unspecified),–,2.9% [at 102 µM] (inactive)
Cc1cc(C(F)F)nn1CC(=O)NC1CCCCCC1,79.4 µM (active),–
N#Cc1c(-c2ccc(Cl)cc2)c2c([nH]c1=S)CCCC2,–,-10.4% (inactive)
Cc1cccc(NC(=O)N2CCC(CN3CCc4ccccc4C3)CC2)c1C,–,10.2% (inactive)
O=C(CNS(=O)(=O)c1ccc2ccccc2c1)Nc1ccc(F)c(F)c1F,–,2.41% [at 12.7 µM] (inactive)
Cc1cccc(C(=O)NCC(=O)OCC(=O)N2CC3(C)CC2CC(C)(C)C3)c1 (stereo unspecified),6.31 µM (active),–
Cc1c(C(=O)NCc2ccccc2Br)oc2ccc3c(c12)C(=O)CC(C)(C)O3,–,-3.36% (inactive)
O=S(=O)(NCC1CCCO1)c1ccc2ccccc2c1 (stereo unspecified),–,18.4% (inactive)
CCCOC(=O)c1ccc(N2C(=O)c3ccccc3C2=O)cc1,–,-5.76% (inactive)
O=C(Nc1ccc(Cl)cc1)N1CCc2[nH]c3ccccc3c2C1,–,9.49% [at 102 µM] (inactive)
FC(F)(F)c1cc(-c2ccco2)nc(N2CCOCC2)n1,–,-0.688% (inactive)
O=c1cc(CO)oc(C(Nc2cccc(C(F)(F)F)c2)c2ccccn2)c1O (stereo unspecified),1.26 µM (active),–
CCOc1ccc(N(C(=O)c2snc(C(N)=O)c2N)C(C(=O)NCC2CCCO2)c2c[nH]c3ccccc23)cc1 (stereo unspecified),39.8 µM (active),–
Cc1ccc(C)c(CNC(=O)c2cc3ccccn3n2)c1,–,-1.14% (inactive)
COC(=O)c1ccc(NC(=S)Nc2cccc(C)n2)cc1,–,-9.29% [at 12.7 µM] (inactive)
COC(=O)CNc1nc(Cl)nc(N2CCC(C)CC2)n1,56.2 µM (active),–

Compound,Potency,"activity, negative = inhibition"
O=C(Cn1c(=O)n(Cc2cccs2)c(=O)c2cccnc21)Nc1ccc(F)cc1,–,4.79% (inactive)
Cc1ccc(CCN2CC(C(=O)O)CC2=O)cc1 (stereo unspecified),–,3.83% (inactive)
CCc1ccc(CNCc2c(C(=O)O)n(Cc3ccc(F)cc3Cl)c3cc(OC)ccc23)cc1,–,-2.34% (inactive)
COc1ccc(NCc2nnc(SCc3ccccc3)n2-c2ccc(OC)cc2)cc1,50.1 µM (active),–
COc1ccc(OC)c(S(=O)(=O)Nc2c(C)nn(C)c2C)c1,–,3.63% [at 12.7 µM] (inactive)
Cc1ccnc(NC(=O)C(C)N2C(=O)c3ccccc3C2=O)c1 (stereo unspecified),–,10.7% [at 102 µM] (inactive)
S=c1[nH]c2ccccc2c2ccccc12,8.91 µM (active),–
O=C(O)/C=C/c1cn(-c2ccccc2)nc1-c1cccs1,–,-5.58% [at 102 µM] (inactive)
Cc1ccc(CNC(=O)c2c(O)nc3c(C)cccn3c2=O)cc1,–,-10.5% (inactive)
CCc1cccc(C)c1NC(=O)COC(=O)CNC(=O)c1cccs1,–,-30.4% [at 102 µM] (inactive)
CCOC(=O)c1c(-c2ccc(OC)cc2)oc2ccc(OCc3ccc(C(=O)OC)cc3)cc12,–,58.2% (inactive)
c1cnc(N2CCN(c3ccc4ccccc4n3)CC2)nc1,–,9.32% [at 102 µM] (inactive)
Cc1cc(C)n(CCNS(=O)(=O)c2ccc(Cl)cc2)n1,–,-7.54% [at 0.501 µM] (inactive)
COCC(C)NS(=O)(=O)c1ccc(N2CCCCS2(=O)=O)cc1 (stereo unspecified),–,7.99% (inactive)
C/C(CC1CC(C)(C)OC1=O)=N/Nc1nc(-c2ccccc2)cs1 (stereo unspecified),3.16 µM (active),–
Cc1cc(NC(=O)c2cccc(Cl)c2)ccc1-c1cc2ccccc2oc1=O,–,-4.3% (inactive)
Cc1ccc(Cl)cc1-n1ncc2c(N3CCC(C(N)=O)CC3)ncnc21,–,2.61% (inactive)
COc1cccc(NS(=O)(=O)c2ccc(-c3coc(C)n3)cc2)c1,–,6.33% (inactive)
COc1cc(CNCCN(C)C)ccc1OCc1c(F)cccc1Cl,–,-50.1% [at 102 µM] (inactive)
